Rows were chosen to be rich in hits. Some 2.2% of all compounds tested hit in one or more screens of this group.
HEK293 tox = qHTS of GLP-1 Receptor Inverse Agonists: Cytotox Screen; HEK293 cAMP-luciferase reporter cells, luminescence, 24 h; Potency, µM (top dose mostly 38.3 µM), without a hit: at the highest dose activity change, negative = inhibition, hits mostly inhibitors; 410,000 compounds, 0.13% hits;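 note: loss of luciferase light is scored as toxicity; potency is the fitted concentration of half-maximal effect; % is set by controls: 0 for no effect and ±100 for the full control effect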
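Quantitative HTS format, 1536 wells, 200 cells/uL seeded. Compounds: 23 nL, 24 h, 37 °C. Detection: luciferase reagent, luminescence at 12 min RT; decreased signal taken as cytotoxic.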
GLP-1R agonist = qHTS of GLP-1 Receptor Agonists. HEK293 GLP-1R CRE-luciferase, luminescence, 4-6 h; cells express a hypersensitive GLP-1R form. Glucagon-like peptide 1 receptor (Homo sapiens), P43220. Potency, µM (titrated, usually from 45.6 µM), inactives show top-dose activation, most hits filed as activators. 380,000 compounds, 0.007% hits; note: potency is the fitted concentration of half-maximal effect; % of control where 0% means no effect
Target sequence (P43220 whole entry, looked up): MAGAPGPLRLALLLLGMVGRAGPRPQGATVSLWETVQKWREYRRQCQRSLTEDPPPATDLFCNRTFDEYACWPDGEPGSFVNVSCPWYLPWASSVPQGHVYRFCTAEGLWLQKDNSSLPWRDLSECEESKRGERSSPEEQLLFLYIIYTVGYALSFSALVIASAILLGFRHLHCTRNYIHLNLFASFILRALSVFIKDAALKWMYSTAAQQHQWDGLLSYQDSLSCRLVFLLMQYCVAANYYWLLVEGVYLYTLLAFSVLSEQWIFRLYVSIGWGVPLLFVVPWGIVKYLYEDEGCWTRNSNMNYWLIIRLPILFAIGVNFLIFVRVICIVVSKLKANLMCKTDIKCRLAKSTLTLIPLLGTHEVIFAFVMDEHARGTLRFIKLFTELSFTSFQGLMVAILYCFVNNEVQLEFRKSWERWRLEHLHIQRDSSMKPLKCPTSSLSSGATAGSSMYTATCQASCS
GLP1R inv ag = qHTS of GLP-1 Receptor Inverse Agonists (Inhibition Mode) | HEK293 GLP-1R CRE-luciferase, luminescence, 24 h; GLP-1R form is constitutively active | Potency, µM (series often up to 38.3 µM), inactives show at the highest dose activity change, negative = inhibition, hits mostly inhibitors | 410,000 compounds, 1.6% hits | AID 624417, 2012; note: potency is the fitted concentration of half-maximal effect; % is set by controls: 0 for no effect and ±100 for the full control effect; nearly all actives have a fitted effect of over 55% in size
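Cells are plated, allowed 12 hours at 37 deg C, then treated with compounds for 24 hr before luciferase detection reagent is added and luminescence is read after 12 min at room temperature. The HEK293 line carries constitutively active GLP-1R with a cAMP-responsive reporter.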
CCT chaperon mod = High-Throughput Screening for Modulators of Cytosolic Chaperonin Activity. purified chaperonin ATPase assay, HTRF ADP detection, 30 min. activity change, % (no concentration beside the values), hits read low. 360,000 compounds, 0.3% hits. AID 651819, 2012; in the data active = activity change below about -30%; note: % is set by controls: 0 for no effect and ±100 for the full control effect
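Nucleotide hydrolysis assay: TRiC at 20–40 nM final (set by batch activity) with 10 uM ATP, 30 min at 37 °C, in presence of 76 uM compound. Detection by competitive ADP HTRF, 30 min ambient.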
uPA surface inh = qHTS for Inhibitors of Cell Surface uPA Generation; Potency, µM (top dose mostly 38.3 µM), without a hit: at the top dose activity change, negative = inhibition, most hits filed as inhibitors; 330,000 compounds, 0.31% hits; cell surface uPA generation assay, qHTS; active = well fitted inhibition curve with a large enough effect; inconclusive = small, poorly fitted or top-dose-only effect; inactive = no such curve, though single readings can be large or run the other way; tested in mouse RAW 264.7 cells; note: potency is the fitted concentration of half-maximal effect; % is set by controls: 0 for no effect and ±100 for the full control effect; nearly all actives have a fitted effect of over 55% in size
Mm-Cpn inhibitor = Inhibitors of TCP-1 ring complex (TRiC) of Methanococcus maripaludis (MmCpn): qHTS. Chaperonin Mm-Cpn (Methanococcus maripaludis). purified Mm-Cpn ATPase, ADP Transcreener TR-FRET. Potency, µM (highest dose often 76.9 µM), for inactives: at the top dose activity, negative = inhibition, hits mostly inhibitors. 330,000 compounds, 0.031% hits. AID 504842, 2011; note: potency is the fitted concentration of half-maximal effect; % is set by controls: 0 for no effect and ±100 for the full control effect; nearly all actives have a fitted effect of over 80% in size
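ATPase turnover read by TR-FRET ADP competition (Eu cryptate antibody/ADP-d2, 665/590 nm): 10uM ATP final, 25nM Mm-CPN final, 30 min 37degC after 10-min compound preincubation, pH 7.4 Tris/KCl/MgCl2/DTT buffer.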
* marks the source's active call; other numbers are inactive results; ? = inconclusive; . = no result shown; [ ] = dose if it differs, or a comment. Unless noted, calls come from the whole dose curve; as a rule, active = well fitted curve in the direction sought with a large enough effect; inconclusive = small, poorly fitted or top-dose-only effect, or another doubt; inactive = no such curve, though single readings can be large; an effect the other way counts as inactive or inconclusive.

SMILES | HEK293 tox | GLP-1R agonist | GLP1R inv ag | CCT chaperon mod | uPA surface inh | Mm-Cpn inhibitor
COc1cccc(CSc2nc3n(n2)C(CC(C)C)C(C(=O)Nc2ccccc2OC)=C(C)N3)c1 (centres undefined) | 0.3% | . | 0.1% | . | . | .
CCc1cccc(NC(=O)C2CCCN(S(=O)(=O)c3cccs3)C2)c1 (centres undefined) | -12.0% | 18.2% | 10µM* | -0.2 | 0.6% | 0.7%
CCc1ccc(NC(=S)NC2CC3CCCC(C2)N3Cc2ccccc2)cc1 (centres undefined) | ? | 8.4% | ? | -2.4 | -17.0% | 3.1%
CCC1CN(C(=O)Nc2cccc3c2CCCC3)c2ccccc2O1 (centres undefined) | 1.3% | . | ? | . | . | .
COc1ccc(OC)c(-c2cnc(OC(C)(C)C)nc2OC(C)(C)C)c1 | ? | 5.1% | ? | 0.9 | 2.24µM* | -0.4%
COCCNC(=O)CCc1c(C)nc2c(c(C)nn2-c2ccc(C)cc2)c1C | 11.1% | -2.3% | -4.8% | -1.4 | 6.4% | 0.3%
C=CCOc1ccc(CNc2ccc(NC(=O)CCC)cc2)cc1OCC | -0.3% | 5.1% | ? | 0.2 | -1.2% | 0.4%
CSc1cccc(NC(=O)c2ccc3c(c2)CCCN3S(C)(=O)=O)c1 | -21.0% | . | -25.6% | . | . | .
Cc1ccc2nc(Cl)c(/C=N/Nc3ccc(C(=O)O)cc3)cc2c1 | 113.9% | -3.9% | -15.1% | -1.2 | 3.98µM* | -10.4%
COC(=O)c1cccc(NC(=O)c2onc3c2CCCC3)c1 | 0.1%[1.53 µM] | 0.4% | -19.1% | 0.7 | -2.3% | 0.4%
Brc1ccc(-c2csc(N3CCCCC3)n2)cc1 | . | . | . | . | . | 3.4%
CCOC(=O)c1c(C)nc2ccc(Cl)cc2c1-c1ccccc1 | -6.5% | ? | 10µM* | -1.4 | -2.1% | 1.4%
Cc1cccc(C(=O)Nc2ccc(N3CCC(N4CCCCC4)CC3)c(C(=O)O)c2)c1 | -2.7% | . | -4.1% | . | . | .
CCCCN1CC(c2nc3ccccc3n2CCCCOc2cccc(C)c2C)CC1=O (centres undefined) | -14.7% | . | ? | . | . | .
COc1cccc(NC(=O)CN(C)C(=O)c2cc(-c3ccccc3)nc3ccccc23)c1 | ? | -10.0% | ? | -1.4 | 5.9% | -5.3%
CC1=CC2=NC(=O)/C(=C\c3cccn3CCOc3cccc(C)c3)C(=N)N2O1 | -4.1% | 8.5% | 10µM* | 1.0 | 2.2% | -8.7%
Cc1nn(C)c2c1c(-c1ccccc1)cc(=O)n2Cc1ccc(F)cc1 | 19.5% | . | ? | . | . | .
Cc1cccc(OCCn2c(-c3ccc(Cl)cc3)nc3ccccc3c2=O)c1C | -11.1% | . | 5.4% | . | . | .
COc1cccc(C(C(=O)NC2CCCC2)N2CCN(c3cc(C)ccc3C)CC2)c1OC (centres undefined) | -8.3% | . | 8.91µM* | . | . | .
CCOc1ccc(-c2c(C(=O)N/N=C/c3ccc(C)s3)nnn2-c2nonc2N)cc1 | -5.6% | -1.7% | 11.2µM* | 2.6 | 2.8% | -0.3%
Cc1cccc(OCC(=O)Nc2ccc(OCc3cc(=O)n4cc(C)ccc4n3)cc2)c1 | 0.0% | . | 12.1% | . | . | .
Cc1onc(-c2c(Cl)cccc2Cl)c1C(=O)Nc1ccc(Cl)cn1 | 13.4% | 9.9% | 1.78µM* | -1.2 | 1.1% | 2.2%
COc1ccccc1-c1oc2ccccc2c1C#CCO | 1.1% | 1.2% | -6.2% | -1.0 | 5.5% | 0.7%
COCCCNC(=O)c1ccc(Cn2c(=O)c3ccccc3n(CC(=O)Nc3c(C)cccc3C)c2=O)cc1 | 2.6% | -2.5% | -0.6% | . | . | .
Cc1ccccc1-n1nc2c(c1NC(=O)C(C)(C)C)CS(=O)(=O)C2 | 0.7% | -0.3% | 3.5% | -43.0* | 13.5% | 2.4%
SMILES | HEK293 tox | GLP-1R agonist | GLP1R inv ag | CCT chaperon mod | uPA surface inh | Mm-Cpn inhibitor
CC(C)C(NC(=O)C(CC(=O)O)NC(=O)C(CCCCN)NC(=O)C(N)CCCN=C(N)N)C(=O)NC(Cc1ccc(O)cc1)C(=O)O (centres undefined) | . | -1.1% | . | . | . | .
COc1cccc(/C=C2\SC(=S)N(CCC(=O)NCCc3ccc(O)cc3)C2=O)c1 | ? | -2.9% | 3.98µM* | -1.0 | -11.8% | 4.5%
Oc1c(Br)cc(Br)cc1/C=N/NC(=S)N[C@H]1CC2C=CC1C2 (some centres undefined) | 20.9% | -0.3% | 3.55µM* | -1.9 | 0.5% | -0.6%
CCc1cccc(NC(=O)C2CCCN(S(=O)(=O)c3c(C)[nH]c(=O)[nH]c3=O)C2)c1 (centres undefined) | 1.3% | -2.9% | 0.3% | -41.2* | 0.3% | .
Cn1ccnc1SCC(=O)NC12CC3CC(CC(C3)C1)C2 | 5.2% | 0.6% | 4.6% | -1.1 | -4.6% | -5.4%
COc1ccc(-c2nc3ccccc3s2)cc1 | 3.3% | -4.5% | ? | 0.7 | 3.55µM* | -2.1%
CCOC(=O)C1=C(C)N=c2s/c(=C\c3cccc(OCC(=O)O)c3)c(=O)n2C1c1ccccc1OC (centres undefined) | 1.4% | -4.7% | 9.0% | 0.6 | 7.4% | 0.0%
O=C1c2ccccc2NC(c2ccc(Cl)cc2Cl)N1Cc1ccccc1 (centres undefined) | -13.9% | -15.4% | 7.08µM* | -1.9 | -16.0% | -5.2%
Cc1cc(N2CCC(C)CC2)nc(-n2nc(C)cc2C)n1 | 0.794µM* | 11.2% | ? | -0.8 | -8.8% | -0.9%
O=C(c1ccc2c(c1)N(Cc1ccccc1F)C(=O)c1ccccc1S2(=O)=O)N1CCC(Cc2ccccc2)CC1 | -8.6% | 0.7% | 4.4% | . | . | .
CN1CCC(N(C)S(=O)(=O)c2ccc(NC(=O)COc3cccc(Cl)c3)cc2)CC1 | -5.2% | 1.7% | 2.82µM* | 1.4 | -8.9% | -3.7%
O=C(NC(c1ccc(F)cc1)c1ccc2ccccc2n1)C1CCN(CCOc2ccc(F)cc2)CC1 (centres undefined) | ? | -1.7% | ? | -1.1 | . | .
CCc1ccc(CNC(=O)CCCn2ccc3cc(S(=O)(=O)N4CCCC4)ccc32)cc1 | -28.7% | . | 8.91µM* | . | . | .
Cc1ccc(-c2cc3c(nn2)-c2ccccc2C3=O)cc1 | 1.3% | -2.2% | 1.41µM* | -5.2 | -16.9% | -0.3%
CCCCOc1ccc(S(=O)(=O)Nc2cccc(-c3ccc(N4CCOCC4)nn3)c2)cc1 | -7.7% | . | ? | . | . | .
O=C(Nc1ccc(Cl)cc1)C1CCCN(S(=O)(=O)c2ccc3[nH]c(=O)ccc3c2)C1 (centres undefined) | -2.5% | . | 1.0% | . | . | .
Cc1ccc(-c2c(C(=O)N/N=C/c3ccc4c(c3)OCO4)nnn2-c2nonc2N)cc1 | ? | 4.3% | 10µM* | -0.5 | 4.7% | -3.3%
Cc1cccnc1NC(=O)c1cccc(S(=O)(=O)N2CCN(c3ccccc3)CC2)c1 | -0.4% | 8.4% | -5.3% | -1.6 | -7.3% | 0.9%
CCc1c(C)nc2cc(-c3ccccc3)[nH]n2c1=O | -10.0% | -8.9% | 0.0% | 1.5 | -10.7% | -0.3%
COc1ccc(Nc2nnc(SCc3cn4c(C)cccc4n3)s2)cc1 | ? | 2.8% | 2.2% | -3.0 | -10.0% | 1.1%

Screens as filed in PubChem BioAssay.
